NS1 inh – influenza NS1 inhibition; Potency, µM (doses to about 46.1 µM), inactives show top-dose activity, positive = more growth; 0.4% of 270,000 active; AID 2326; also: potency is read from the fitted curve at half-maximal effect; actives are rising curves; nearly all actives have a fitted effect of over 50% in size
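Growth recovery, yeast-based: influenza A NS1 expressed in S. cerevisiae causes slow growth, and suppressors are detected by OD600. The parent strain without NS1 is used as positive control.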
Shiga inhibitor – blocks Shiga toxin action in Vero cells; inhibition, % at 38.7 µM; Vero cells, Shiga toxin protein synthesis inhibition reporter; 9.2% of 290,000 active; in the data active = inhibition mostly above about 28%, no sharp cut-off; inactive = mostly below about 43%; also: 0% is about no effect
Cycloheximide cs – counter-screen hit for Shiga toxin inhibitors, cycloheximide; cell reporter, cycloheximide protein synthesis inhibition counterscreen; max response, %; 12% of 300,000 active; in the data active = max response mostly above about 13%, no sharp cut-off; inactive = mostly below about 14%; also: read at 38.3 µM for the half of the compounds with a filed dose; 0% is about no effect
SARS PLP yeast – SARS-CoV PLP inhibition in yeast | S. cerevisiae expressing SARS-CoV PLpro, growth rescue | Potency, µM (top dose mostly 32.9 µM), for the others: at the highest dose activity, positive = growth rescue, hits mostly activators | 0.19% of 330,000 active; also: potency is read from the fitted curve at half-maximal effect; 0% is about no effect; nearly all actives have a fitted effect of over 55% in size
Starred values were filed as active, the others as inactive; ? = inconclusive; / = no result shown. Most compounds without a hit are left out; they make up all but 12% or so of the library. Unless noted, calls follow the shape of the full dose curve.

SMILES	NS1 inh	Shiga inhibitor	Cycloheximide cs	SARS PLP yeast
CC(NC(=O)C1CCN(C(=O)Nc2ccccc2)CC1)c1ccc(Cl)cc1 (configuration not stated)	/	/	/	-6%
O=C(O)c1ccc(N=NN2CCCC2)cc1	/	-6	12	2%
CC(C)(C)c1ccc2c(c1)OC(C(=O)N/N=C/c1ccc([N+](=O)[O-])o1)CO2 (configuration not stated)	2%	-5	-2	-4%
Cc1cc(C)c(C(=O)NC2CC(C)(C)Cc3c2cnn3-c2ccccc2)o1 (configuration not stated)	-33%	-4	1	-3%
COc1ccc(NC(=O)O/N=C/c2c(C)nn(C(C)(C)C)c2C)cc1	-6%	45	29*	-1%
Cc1nonc1CN(C)C(=O)c1cc(COc2ccc(F)cc2Cl)on1	-19%	58*	46*	4%
CCc1ccc(CN(C)C(=O)c2cc(COc3cccc4cnccc34)on2)cc1	-89%	1	-1	-11%
Cc1cc(N)n(-c2ccc(S(=O)(=O)c3ccc(C(C)C)cc3)cc2)n1	/	20	0	-1%
CCCCn1c(N)c(N(CCC(C)C)C(=O)COC(=O)c2cccnc2Cl)c(=O)[nH]c1=O	/	/	/	1%
Oc1[nH]c2c(Cl)cc(Cl)cc2c1N=NC(=S)NCC1CCCO1 (configuration not stated)	24%	-16	-3	9%
OCC1CCCN(C(=S)Nc2ccc(OC(F)F)cc2)C1 (configuration not stated)	1%	63*	26*	29%
O=C(COc1cccnc1[N+](=O)[O-])c1c[nH]c2ccccc12	3%	26	20*	-1%
Cc1c(C(=O)OC2CCCC2)[nH]c2c1C(=O)CC(c1ccco1)C2 (configuration not stated)	1%	-1	1	2%
Cc1cc(C)nc(N/N=C/c2ccco2)n1	6%	-36	-2	-1%
N[C@@H](Cc1[nH]nc2ccccc12)C(=O)O	6%	/	/	/
Cc1[nH]c2ccccc2c1C(=O)COC(=O)C1CCC(=O)N1 (configuration not stated)	-3%	-10	-3	-11%
O=C(c1ccco1)N1CCC(c2nc3c(nnn3Cc3ccccc3Cl)c(=O)[nH]2)CC1	7%	-3	-6	3%
Cc1ccc(S(=O)(=O)N(CC(=O)Nc2cccc(C(F)(F)F)c2)C(=O)N2CCN(C)CC2)cc1	/	/	/	3%
COCC(C)n1c(SC(C)C(=O)NC2CCCCC2C)nc2ccccc2c1=O (configuration not stated)	4%	5	-1	-3%
CCOC(=O)C1CCN(c2nnc(N3CCCC3=O)s2)CC1	2%	43*	23*	5%
CC(=O)Oc1ccc(Cn2cnc3cc4ccccc4cc32)cc1	-20%	19	15*	-1%
O=C(Nc1ccc(Cl)c(S(=O)(=O)N2CCOCC2)c1)c1cc(=O)[nH]c2ccccc12	/	/	/	0%
CCOC(=O)c1c(S(=O)(=O)NCc2ccc(C)o2)c(C)n(C)c1C	-9%	-3	10	-3%
Oc1ccc2ccccc2c1N=Nc1ccc(F)cc1	?	-4	-1	-1%
CC(C)c1ccc(NC(=O)c2cc(Br)ccc2Br)cc1	-3%	60*	43*	1%
SMILES	NS1 inh	Shiga inhibitor	Cycloheximide cs	SARS PLP yeast
O=C(/C=C/c1ccc(Cl)cc1)NC(=S)Nc1ccc(CN2CCOCC2)cc1	19%	1	-13	-15%
O=C(O)c1cccc(S(=O)(=O)NCC2COc3ccccc3O2)c1 (configuration not stated)	/	/	/	-16%
COc1ccc(NC(=O)CN2CCCC(C)C2)c([N+](=O)[O-])c1 (configuration not stated)	1%	32*	17*	2%
N#CCSc1ncccc1-c1nc2ccccc2[nH]1	-3%	30*	17	-11%
OC(Cn1cnnc1)c1ccccc1 (configuration not stated)	0%	-5	1	-1%
CC12CCC(C(=O)NCCCN3CCOCC3)(C(Br)C1=O)C2(C)C (configuration not stated)	-4%	10	-2	1%
O=c1c2c3c(sc2nc2n1CCCCC2)C(O)CCC3 (configuration not stated)	0%	70*	55*	1%
O=C1NC(c2ccc(Br)cc2)=N/C1=C/c1ccco1	16%	63*	41*	-5%
CCOC(=O)C1CCCN(C(=O)CN2C(=O)/C(=C/c3ccc(OC)cc3)Oc3ccccc32)C1 (configuration not stated)	0%	29*	9	-47%
COc1cc(/C=N/Nc2ccccc2[N+](=O)[O-])ccc1OC(=O)c1ccccc1F	/	45*	31*	0%
C=CCOc1cccc(C2/C(=C(/O)c3ccccc3)C(=O)C(=O)N2CCCN2CCOCC2)c1 (configuration not stated)	1%	/	/	/
c1ccc(-c2cn3nc4c(nc3n2)CCCC4)cc1	-57%	2	34	-7%
CCC(CC)C(=O)N1N=C(c2ccc(NS(C)(=O)=O)cc2)CC1c1ccc(C)cc1 (configuration not stated)	11%	10	7	-1%
COc1cc(/C=N/Nc2nc(C)cc(C)n2)cc(OC)c1OC	15%	22	4	3%
COc1cccc2oc3ccc(C#Cc4ccccn4)cc3c(=O)c12	-28%	47*	66*	-17%
CN1C(=O)c2ccc(NC(=O)c3cccc(N4C(=O)CCC4=O)c3)cc2C1=O	0%	24	-1	-1%
CC[C@H](C)[C@H](NC(=O)[C@H](CCC(=O)O)NC(=O)CNC(=O)[C@H](CCCCN)NC(=O)[C@H](CCC(=O)O)NC(=O)[C@H](CCSC)NC(=O)[C@H](CCSC)NC(=O)[C@H](CCSC)NC(=O)[C@H](CCC(=O)O)NC(=O)CNC(=O)[C@H](CO)NC(=O)[C@H](CO)NC(=O)[C@H](CO)NC(=O)[C@@H](N)CC(N)=O)C(=O)N[C@@H](CCCCN)C(=O)O	/	-6	1	/
CCOC(=O)c1ccc2nc3c(cc2c1)CCS3	-76%	71*	48*	-8%
Cc1ccc(CSc2nnc(Nc3ccc(C)cc3)s2)cc1	-8%	-7	-1	-5%
CCN(CC)CCn1c(NC(=O)c2ccc(C)cc2)nc2ccccc21	1%	/	44*	-5%
CCN(CC)S(=O)(=O)c1ccccc1/C=N\O	-4%	46	29*	0%
COc1ccc(-[n+]2c(C)cc(/C=C3\Sc4ccccc4N3C)cc2C)cc1	/	62*	33	-4%
O=c1oc(-c2cccnc2)nc2ccccc12	-8%	-1	-2	12%
Cc1noc(C)c1C(=O)N1CCCc2ccccc21	10%	5	15	0%
COc1ccc(/C=N/NC(=O)c2cccc([N+](=O)[O-])c2)cc1O	-2%	102*	25*	-1%
SMILES	NS1 inh	Shiga inhibitor	Cycloheximide cs	SARS PLP yeast
Cc1cc(C)c2[nH]c(=O)c(CN(Cc3cccnc3)C(=S)NCCCN(C)C)cc2c1	1%	-16	1	5%
O=S(=O)(CC(CN1CCCCC1)N1CCCCC1)c1ccccc1 (configuration not stated)	6%	54	27*	15%
CC1(C)CCC(=O)N2CC[C@H]3C[C@H](OC(=O)Nc4ccc(Br)cc4)C[C@@H]1[C@H]32	6%	19	22*	2%
Cc1ccsc1/C=N/NC(=O)c1cc(-c2ccncc2)nc2ccccc12	23%	-3	-1	-9%
Cn1cccc1-c1nc2ccc(NC(=O)c3ccccc3)cc2[nH]1	-38%	36*	20*	-10%
O=C(/C=C(\O)c1ccccc1)C(=O)NNC(=O)c1ccccc1	2%	52*	39*	0%
Oc1c(C2=NCCNC(C(F)(F)F)=C2)ccc2ccccc12	0%	70*	38*	0%
COc1cccc(CN2CC(C(=O)NCCn3cccn3)CCC2=O)c1 (configuration not stated)	3%	-3	8	0%
Cc1cc(C)c2nc3nc(C)c(C)cc3c(N)c2c1	-6%	70*	20	-1%
Cc1ccccc1Cn1cc(NC(=O)c2cc(C3CC3)on2)cn1	?	73*	44*	-1%
O=C(/C=C/c1cccc([N+](=O)[O-])c1)N1CCN(c2ccc(F)cc2)CC1	8%	-7	-1	25%

Screening data: PubChem, National Center for Advancing Translational Sciences (NCATS)
